A selection: hits, their analogues and other compounds. The true share with any hit is near 0.43%.
N370S GC – N370S glucocerebrosidase modulation, Gaucher chaperone candidate; P04062; N370S GC spleen homogenate, 4MU-glucoside fluorescence; Potency, µM (series often up to 59.4 µM), for inactives: top-dose activity change, negative = inhibition, actives largely listed as inhibitors; 330,000 compounds, 0.092% hits; AID 2101;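 also: potency is read from the fitted curve at half-maximal effect; 0% = full enzyme activity and -100% = no enzyme basal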
GLA spleen mod – inhibitors or activators of human alpha-galactosidase in spleen homogenate. P06280. human spleen homogenate, 4MU-alpha-Gal fluorescence, 40 min. Potency, µM (series often up to 80 µM), for the others: at the highest dose activity change, negative = inhibition, usual class: inhibitors. 240,000 compounds, 0.008% hits;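 also: potency is read from the fitted curve at half-maximal effect; 0% = enzyme with vehicle and -100% = no enzyme basal signal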
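Spleen homogenate 1 ug + cpd (titration) + 4-MU-alpha-D-galactopyranoside 1 mM; 37C 40 min; 50 mM citrate/phosphate pH 5.0, 0.01% Tween-20; stop pH 10; fluorescence 365/440; AC50 via Hill.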
GAA glycogen – inhibitors or activators of human alpha-glucosidase glycogen cleavage; AID 2100; 300,000 compounds, 0.38% hits; Potency, µM (titrated, usually from 76.4 µM), without a hit: at the highest dose activity change, negative = inhibition, usual class: inhibitors; recombinant GAA, glycogen substrate, Amplex Red glucose oxidase fluorescence; P10253;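 also: potency is read from the fitted curve at half-maximal effect; 0% = full enzyme reaction and -100% = no-enzyme basal signal; the screen sought inhibitors and activators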
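Recombinant enzyme (4 nM final) with compounds titrated up to 77 uM and bovine liver glycogen (30 ug) in citrate pH 5.0, 0.01% Tween-20, 37 C 40 min. Released glucose detected by Amplex Red/glucose oxidase (Ex 573/Em 610); AC50 from Hill fits.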
GLA inh pH 4.5 – inhibitors of human alpha-galactosidase A at pH 4.5 | activity change, negative = inhibition, % at 105 µM | purified enzyme, 4-MU-alpha-Gal fluorescence, pH 4.5 | 230,000 tested, under 10 active;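 also: 0% = full activity with enzyme and -100% = basal without enzyme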
Target sequence (P06280 whole entry, looked up): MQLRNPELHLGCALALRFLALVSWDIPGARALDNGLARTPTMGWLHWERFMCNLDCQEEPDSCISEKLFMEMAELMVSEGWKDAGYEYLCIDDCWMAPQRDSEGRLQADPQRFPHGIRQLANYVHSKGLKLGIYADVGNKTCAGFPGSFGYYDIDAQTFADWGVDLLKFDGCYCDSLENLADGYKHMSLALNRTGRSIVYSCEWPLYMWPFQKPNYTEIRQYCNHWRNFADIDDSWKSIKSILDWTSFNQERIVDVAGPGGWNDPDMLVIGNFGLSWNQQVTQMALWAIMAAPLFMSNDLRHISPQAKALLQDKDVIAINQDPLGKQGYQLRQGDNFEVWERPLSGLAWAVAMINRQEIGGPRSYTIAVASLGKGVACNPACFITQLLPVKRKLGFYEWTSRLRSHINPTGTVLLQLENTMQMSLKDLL
GAA inh – blocks human lysosomal alpha-glucosidase | purified human GAA, 4-MU-alpha-glucoside fluorescence | AID 1466 | 200,000 compounds, 0.005% hits | Potency, µM (titrated, usually from 76.9 µM), for the others: at the top dose activity change, negative = inhibition, most hits filed as inhibitors | P10253;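 also: potency is read from the fitted curve at half-maximal effect; plate controls were uninhibited enzyme wells for no effect and no-enzyme background for full effect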
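Fluorogenic assay: 4 nM human alpha-glucosidase with 400 uM 4-methylumbelliferyl-alpha-D-pyranoside in 50 mM citrate/phosphate, 0.005% Tween-20, pH 5.0, 20 min at room temperature. Compounds tested up to 77 uM; AC50 from Hill fits.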
aGlu spleen mod – inhibitors or activators of human alpha-glucosidase in spleen homogenate; P10253; human spleen homogenate, 4-MU-alpha-glucoside fluorescence; Potency, µM (series often up to 79.9 µM), inactives show at the highest dose activity change, negative = inhibition, hits mostly inhibitors; 240,000 compounds, 0.006% hits;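 also: potency is read from the fitted curve at half-maximal effect; 0% = enzyme with vehicle and -100% = no enzyme basal signal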
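AC50 values come from Hill-equation fits of concentration-response data, normalized to no-enzyme and full-activity controls. Enzyme source: 1 ug human spleen homogenate; 1 mM fluorogenic 4-MU glucoside, pH 5.0 citrate buffer, 37 C, 40 min.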
Active calls of the source: *; ? = inconclusive; . = no result shown; [ ] = dose if it differs, or a comment. Calls follow the shape of the dose curve; as a rule, active = well fitted curve in the direction sought with a large enough effect; inconclusive = small, poorly fitted or top-dose-only effect, or another doubt; inactive = no such curve, though single readings can be large; an effect the other way counts as inactive or inconclusive.

SMILES	N370S GC	GLA spleen mod	GAA glycogen	GLA inh pH 4.5	GAA inh	aGlu spleen mod
O=C(CSc1nncs1)NCCCc1ccccc1	2%	-3%	10µM*	-5	?	3%
CCOC(=O)CNc1c(-c2ccc(OC)cc2)nc2ccc(Cl)cn12	?	1%	?	-2	2%	-2%
COc1ccc2[nH]cc(CCNc3nc(-c4ccoc4)nc4ccccc34)c2c1	16µM*	1%	.	-10	.	-12%
Nc1cc(-c2ccccc2)ccc1O	-7%	1%	10µM*	1	-6%	-2%
O=C(CC(c1ccccc1)c1cc(Br)ccc1O)NCCN1CCOCC1 (centres undefined)	6%	40µM*	28%	5	0%	-27%
CCOC(=O)NC1(Nc2ccc(Cl)cn2)Oc2ccccc2O1	-2%	2%	22µM*	-3	3%	-3%
CCn1c(SCC(=O)c2ccc(O)c(O)c2)nnc1-c1ccc(C)cc1	-17%	-7%	12µM*	3	-5%	-4%
CCOc1cccc(CNc2ccc(O)cc2)c1OCc1ccccc1Cl	8%	5%	6.3µM*	-3	-1%	-2%
O=C1[C@H]2[C@H]3[C@H](O)[C@H](O)C/C(=N/OC[C@@H](O)COCc4ccco4)[C@@H]3CC[C@@H]2C(=O)N1C[C@@H]1CCCO1	-4%[12.8 µM]	3%[17.5 µM]	.	.	.	5%[17.4 µM]
Cc1oc2c(O)c(O)ccc2c(=O)c1-c1ccccc1	-12%	12%	8.8µM*	4	6%[15.4 µM]	8%
Cc1nc(NS(=O)(=O)c2ccccc2)sc1NC(=O)OCCN(C)C	4%	1%	25µM*	3	-5%	-5%
C/C=C\C1=C(CO)C(=O)C2O[C@]2(CC=C(C)C)C1=O (some centres undefined)	-8%[12.8 µM]	-6%[17.5 µM]	.	.	.	1%[17.4 µM]
O=C1NC(=O)c2c1c(-c1ccccc1)cc1[nH]c3ccc(O)cc3c21	-5%	2%	.	.	.	-27%
CCCCn1c(CN2CCN(c3cccc(Cl)c3)CC2)nc2c1c(=O)n(C)c(=O)n2C	-8%	35µM*	-1%	-20	?	-17%
Cc1ccc(NC(=S)N/N=C/c2c(C)[nH]c3ccccc23)cc1	?	7%	28µM*	-9	-12%	0%
COc1cccc(CNc2ccc3[nH]c(=O)[nH]c3c2)c1OCc1ccccc1F	9%	.	28µM*	.	.	.
c1ccsc1	-1%	15%	.	.	.	-6%
COC(=O)C1=C(C)N(Cc2ccc(C)cc2)C(=O)/C1=C\c1cc(OC)c(OC)c(OC)c1	-18%	-4%	-5%	-2	-2%	-4%
CCc1ccc(CNc2ccc(N3CCN(C(C)=O)CC3)cc2)cc1	-14%	1%	?	1	-1%	0%
Cc1ccc(-c2ccc(NC(=O)C3C4C=CC(C4)C3C(=O)O)cc2)o1 (centres undefined)	.	0%	40µM*	-3	7%	-3%
CN=c1scc(-c2ccco2)n1/N=C/c1ccc(O)c(O)c1	-23%	-8%	5.6µM*	-1	-11%	-5%
CC1(C)C(c2ccco2)=[N+]([O-])C2(CCCCC2=O)N1O (centres undefined)	3%	5%	-13%	-4	-7%	7%
CC(=O)Nc1ccc(Nc2nc(-c3ccccc3)nc3ccccc23)cc1	6.3µM*	-4%	-11%	-9	0%	1%
Cc1ccc(C)c2sc(N)nc12	-11%	6%	-8%	0	2%	12%
Clc1ccc(-c2nc3cnccn3c2Nc2ccc3c(c2)OCO3)cc1	-16%	8%	?	-1	-1%	1%
SMILES	N370S GC	GLA spleen mod	GAA glycogen	GLA inh pH 4.5	GAA inh	aGlu spleen mod
COc1cc(CNc2ccc3[nH]c(=O)[nH]c3c2)cc(Cl)c1OCc1ccccc1F	.	.	-29%[76.3 µM]	.	.	.
Cc1[nH]n(-c2ccc(Cl)c(Cl)c2)c(=O)c1CCO	-4%	-5%	22µM*	2	-5%	-4%
CCOC(=O)/C=C/C(=O)OCC(=O)Nc1ccc(Cl)cn1	3%	-21%	4%	-8	3%	-1%
Oc1ccc(/C=N/N2CCN(c3ccccn3)CC2)cc1	3%	-5%	11µM*	4	.	-3%
CCOc1ccc(NC(=S)N(CCc2c(C)[nH]c3ccc(C)cc23)Cc2ccco2)cc1	13%	7%	35µM*	10	3%	2%
CCc1cccc(C)c1Nc1c(-c2cccs2)nc2nc(C)cc(C)n12	.	.	-28%[76.3 µM]	.	.	.
O=C(CN1CCN(c2ccc(O)cc2)CC1)Nc1cc([N+](=O)[O-])ccc1Cl	-3%	11%	11µM*	-2	2%	3%
O=C(CCS(=O)(=O)c1nc(-c2cccs2)cc(C(F)(F)F)n1)Nc1cc(Br)ccc1O	.	.	-15%[76.3 µM]	.	.	.
Cc1oc2cc(O)cc(C)c2c(=O)c1-c1cnn(-c2ccccc2)c1	11%	0%	-6%	6	0%	-7%
Cc1c(O)ccc(/C=N/Nc2nc(-c3cccnc3)nc3ccccc23)c1O	?	-10%	35µM*	-1	-12%	-7%
Cc1cc(O)ccc1Nc1nc(-c2cccs2)cs1	-10%	-16%	32µM*	-2	3%	-2%
COC(=O)CC1c2ccccc2C=C(/C=C/c2ccc3c(c2)OCO3)N1C(=O)OC (centres undefined)	-6%[12.8 µM]	11%[17.5 µM]	.	11	.	11%[17.4 µM]
Cc1ccc(Nc2c(-c3ccc(N4CCOCC4)cc3)nc3c(C)cccn23)cc1	.	.	16µM*	.	.	.
O=C(O)c1ccc(CNCc2ccc(Cl)cc2)s1	.	.	14%[76.3 µM]	.	.	.
CC(=O)c1cc2cc(O)ccc2o1	?	?	-1%	?	?	?
NS(=O)(=O)c1ccc(NNC(=O)c2ccccc2C(=O)O)cc1	2%	-1%	?	-1	.	-12%
O=C(CN1CCN(S(=O)(=O)c2ccc(F)cc2)CC1)c1ccc(O)c(O)c1	?	-7%	10%	-12	?	-10%
COc1cc(-c2nc3cnccn3c2Nc2c(C)cccc2C)ccc1O	0%	-3%	14µM*	-2	-1%	0%
O=C(CC(c1ccccc1)c1cc(Br)ccc1O)NCCCN1CCOCC1 (centres undefined)	-2%	.	-6%[76.3 µM]	.	.	.
COc1cc(/C=N/Nc2ccccc2C(F)(F)F)ccc1O	-6%	-14%	35µM*	0	-5%	?
Cc1ccc(/C(O)=C/c2nc3cc(C)ccc3oc2=O)cc1	6%	-6%	16µM*	-5	.	-8%
CCOC(=O)c1c(N)sc2c1CCC(C)C2 (centres undefined)	3%[2.35 µM]	2%	?	-15	-3%	1%

Screens deposited in PubChem BioAssay by National Center for Advancing Translational Sciences (NCATS).
